Measured values taken from publication PMC5540273 (PLoS ONE, 2017).

Tests used:
Details in all cases: concentration: 1 μM, replicates: in singlicate; n = 1
[1] = system: ABL2
[2] = system: ACVR1B
[3] = system: ACVR1
[4] = system: ACVR2A
[5] = system: ACVR2B
[6] = system: ACVRL1
[7] = system: T1, ADCK3
T1 construct: gene CABC1

[8] = system: ADCK4
[9] = system: AKT1
[10] = system: AKT2
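Note: KINOMEscan kinase panel screen.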

| SMILES | %Inh [1] | %Inh [2] | %Inh [3] | %Inh [4] | %Inh [5] | %Inh [6] | %Inh [7] | %Inh [8] | %Inh [9] | %Inh [10] |
| --- | --- | --- | --- | --- | --- | --- | --- | --- | --- | --- |
| CC(C)(C)OC(=O)NC1CCCN(c2cc(-c3ccc4c(N)n[nH]c4c3)nc(N)n2)C1 (stereo not shown) [GSK2286096] | 6% | 0% | 0% | 0% | 0% | 0% | 8% | 5% | 0% | 0% |
| OCCOCCn1ccc2ncnc(Nc3ccc(Oc4cccc(Cl)c4)c(Cl)c3)c21 | 0% | 0% | 0% | 8% | 0% | 0% | 2% | 0% | 0% | 0% |
| Nc1nc(-c2ccccn2)c(-c2ccnc3ccccc23)s1 [GW548057] | 14% | 59% | 18% | 0% | 56% | 0% | 9% | 44% | 0% | 0% |
| CCC(CC)(CC)n1cnc2c(N)ncnc21 [SKF-97620] | 1% | 10% | 0% | 0% | 0% | 0% | 0% | 9% | 11% | 0% |
| COC(=O)c1cccc(NC(=O)NCCNc2ccnc(Nc3ccc(F)cc3)n2)c1 [GSK1379883] | 1% | 0% | 6% | 0% | 0% | 0% | 15% | 48% | 0% | 0% |
| Cl.c1ccc(Cn2ncc3cc(Nc4ncnc5ccccc45)ccc32)cc1 [GW273749] | 0% | 0% | 5% | 0% | 0% | 0% | 7% | 22% | 0% | 13% |
| Cc1ccc(O)cc1Nc1cc(C(F)(F)F)nc2ccc(-c3ccncc3)cc12 [GW630823] | 14% | 0% | 11% | 0% | 0% | 0% | 10% | 0% | 5% | 1% |
| N#Cc1ccc(Oc2ccc(Nc3ncnc4cc[nH]c34)cc2Cl)cc1 | 12% | 15% | 1% | 27% | 25% | 6% | 13% | 8% | 0% | 0% |
| CS(=O)(=O)CCNCc1nc(-c2ccc3ncnc(Nc4ccc(OCc5cccc(F)c5)c(Cl)c4)c3c2)cs1.Cl [GW583340] | 0% | 0% | 0% | 0% | 0% | 0% | 1% | 20% | 0% | 0% |
| O=C(c1ccc(-c2cc(-c3c[nH]nc3-c3ccccn3)ccn2)cc1)N1CCCC1 [GW792479] | 0% | 77% | 0% | 11% | 22% | 0% | 27% | 0% | 2% | 0% |
| Cl.Cn1ccc(-c2cccc(Nc3ccnc4cc(-c5nccs5)ccc34)c2)n1 [GW525701] | 10% | 0% | 3% | 0% | 0% | 0% | 6% | 55% | 0% | 7% |
| CCc1nc(-c2cccc(N(C)S(=O)(=O)c3ccccc3)c2)c(-c2ccnc(Nc3ccc(N4CCN(C(C)=O)CC4)nc3)n2)s1 [GSK1645895] | 23% | 0% | 0% | 0% | 0% | 0% | 16% | 19% | 0% | 0% |
| O=C(Nc1ccccc1F)NC1CCN(c2ccnc(Nc3ccc(F)cc3)n2)C1 (stereo not shown) [GSK1379722] | 9% | 0% | 25% | 0% | 0% | 0% | 20% | 40% | 0% | 13% |
| COc1cc2c(Nc3cccc(NC(=O)c4ccccc4)c3)ncnc2cc1OCCCN1CCOCC1 [GSK223810] | 21% | 7% | 5% | 0% | 0% | 0% | 30% | 12% | 0% | 19% |
| COC(=O)c1c(-c2ccccc2)c2cc(Cl)ccc2c(=O)n1Cc1ccc(S(C)(=O)=O)cc1 | 18% | 0% | 0% | 0% | 0% | 0% | 17% | 0% | 9% | 3% |
| CCCc1ccc(S(=O)(=O)NC2CCN(c3ccnc(Nc4ccc(OC)cc4)n3)C2)cc1 (stereo not shown) [GSK1379737] | 14% | 0% | 0% | 0% | 0% | 0% | 0% | 66% | 0% | 0% |
